# PubChem BioAssay (Tox21)
# A number with no mark means an inactive call. Calls follow the shape of the dose curve; as a rule, active = well fitted activation curve with a large enough effect in the repeat runs; inconclusive = weak or mixed curves; inactive = flat fitted curve, though single readings scatter.
# Biological target: KiSS-1 receptor (Homo sapiens) (UniProt Q969F8)
# Test: Human kisspeptin (KISS1R) small molecule agonists, calcium flux assay in KISS1R-HEK293 cells (AID 1920064)
# Conditions: KISS1R-HEK293, calcium flux fluorescence, agonist; series mostly up to 76.8 µM; activation: at the top concentration
# From the text: National Center for Advancing Translational Sciences [NCATS]
# Division of Preclinical Innovation [DPI]
# U.S. Environmental Protection Agency [EPA]
# National Institutes of Environmental Health Sciences [NIEHS]
# National Toxicology Program [NTP]
# U.S. Food and Drug Administration [FDA]
# Kisspeptin and its receptor KISS1R play key roles in mammalian reproduction due to their involvement in the onset of puberty and control of the hypothalamic-pituitary-gonadal axis such as regulates GnRH release from the hypothalamus. The kisspeptin/KISS1R system also plays a direct role in peripheral organs (including the ovary, testis, uterus, and placenta) and is implicated in reproductive diseases such as miscarriage and polycystic ovary syndrome (PCOS). Abnormal KISS1R activity is associated with abnormal puberty, infertility, endometriosis, and hormone-dependent tumors. The KISS1 receptor (KISS1R, also called GPR54), a G-protein-coupled receptor (GPCR), acts (through phospholipase C) to increase intracellular inositol trisphosphate and then release intracellular calcium stores. Cell-based KISS1R-HEK293 assay is using HEK293 cells that have been genetically engineered to express the human KISS1R, which activity can be measured by calcium signaling. A compound/drug can activate (agonist) KISS1R that can be monitored by levels of intracellular calcium.
# KISS1R-HEK293 cells developed by Codex Corp contain human KISS1R gene, which was stably integrated into HEK 293 cells. The compound activation can be detected by fluorescence intensity via calcium flux assay. This cell line has been used to screen the Tox21 10K compound library to identify agonists of KISS1R.
# KISS1R-Hek293 cells were dispensed at 1500 cells/4uL/well in 1536-well black wall/clear bottom plates using a multidrop dispenser. After the assay plates were incubated at a 37 C/5% CO2 incubator for 18 hours, 4 microL of Calcium Dye Solution was added to each well. The plates were incubated at 37 C for 1 hour. And then 23 nL of compounds dissolved in DMSO, positive controls, or DMSO only was transferred to the assay plate by a pin tool station. The fluorescence intensity in the plates was measured using FDSS 7000EX kinetic plate reader with a filter set of Ex/Em=480/540 for 3 min at 1 sec intervals. Each test compound was measured at 15 concentrations and in triplicates.
# % is scaled to controls: 0 for no effect and ±100 for the full control effect.
# Sequence of KiSS-1 receptor (Homo sapiens) (Q969F8 whole entry, looked up): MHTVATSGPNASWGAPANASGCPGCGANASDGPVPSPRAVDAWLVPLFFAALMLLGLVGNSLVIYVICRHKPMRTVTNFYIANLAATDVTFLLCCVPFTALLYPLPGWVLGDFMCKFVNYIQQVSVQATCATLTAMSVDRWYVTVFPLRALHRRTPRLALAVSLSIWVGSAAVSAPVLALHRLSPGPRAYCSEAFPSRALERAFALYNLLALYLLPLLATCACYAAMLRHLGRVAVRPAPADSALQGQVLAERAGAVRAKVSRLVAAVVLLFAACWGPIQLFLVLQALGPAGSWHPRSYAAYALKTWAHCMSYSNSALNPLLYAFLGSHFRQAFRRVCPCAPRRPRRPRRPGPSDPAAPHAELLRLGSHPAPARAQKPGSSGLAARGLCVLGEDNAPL
row,Compound,activation
1,O=[N+]([O-])c1cccc(S(=O)(=O)NCCNS(=O)(=O)c2cccc([N+](=O)[O-])c2)c1,-0.642% [at 35.3 µM]
2,NC(=O)c1ccncc1,1.42%
3,CC(c1cc(C(C)(C)C)cc(C(C)(C)C)c1O)c1cc(C(C)(C)C)cc(C(C)(C)C)c1O,15.8%
4,CCCCN1CCCC1C(=O)Nc1c(C)cc(C)cc1C (stereo not given),3.05% [at 35.3 µM]
5,Nc1cc(C(=O)O)c(O)c(S(=O)(=O)O)c1,-0.202%
6,CN1CCN(C2=Nc3cc(F)ccc3Cc3ccccc32)CC1,-0.217% [at 35.3 µM]
7,CCNC(=O)NCCCOc1cccc(CN2CCCCC2)c1,-2.29% [at 35.3 µM]
8,CCc1nnc(NS(=O)(=O)c2ccc(N)cc2)s1,0.943% [at 35.3 µM]
9,Clc1ccc2n[nH]nc2c1,2.2%
10,CCC=CC#N,0.424%
11,CC(=O)CC(=O)OC(C)(C)C,-0.472%
12,ONc1ccccc1,0.14%
13,Cc1ccc2c(c1)c1c3n2CCNC3CCC1 (stereo not given),0.565% [at 35.3 µM]
14,Clc1cc(Cl)c(Cl)nc1Cl,-0.0442%
15,CC1=CC(=O)CC(C)(C)C1=O,-0.456%
16,COc1ccccc1OCC(O)CN1CCN(CC(=O)Nc2c(C)cccc2C)CC1 (stereo not given),-1.27% [at 35.3 µM]
17,CC[N+](CC)(CC)Cc1ccccc1,-1.87%
18,Nc1ccnc(=O)[nH]1,-2.56%
19,CCCCOC(=O)/C=C\C(=O)OCCCC,-2.07%
20,Nc1nc(N)nc(-c2cc(Cl)ccc2Cl)n1,-1.06% [at 35.3 µM]

row,Compound,activation
1,O=C1C=CCCC1,1.38%
2,O=C(Oc1ccccc1)c1ccccc1C(=O)Oc1ccccc1,-1.4%
3,FC(F)OC(Cl)C(F)(F)F (stereo not given),-2.43%
4,C=COCC1CCC(COC=C)CC1 (stereo not given),0.334%
5,C/C(=N\[Si](C)(C)C)O[Si](C)(C)C,0.892%
6,CCO[Si](CC)(OCC)OCC,0.676%
7,COc1cc(-c2nc(NC(=O)c3cc4cc(C)cc(C)c4n3CC(=O)O)sc2CCC2CCCCC2)c(OC)cc1Cl,-1.26%
8,COc1ccc(C(=O)Nc2ccccc2)cc1[N+](=O)[O-],-0.392%
9,CN(C)C(=O)Nc1ccc(Oc2ccc(Cl)cc2)cc1,0.236%
10,N=C1N=C(N)c2ccccc21,-0.0735%
11,OCC(F)(F)F,-0.526%
12,OCCC(O)CO (stereo not given),0.368%
13,CC(CCc1ccccc1)NCC(O)c1ccc(O)c(C(N)=O)c1 (stereo not given),2.67%
14,O=C1CCC(C2CCCCC2)CC1,-3.44%
15,FC(F)(F)C(F)(F)C(F)(F)C(F)(F)C(F)(F)C(F)(F)C(F)(F)C(F)(F)C(F)(F)C(F)(F)F,-3.4% [at 6.97 µM]
16,C=CCOc1nc(OCC=C)nc(OCC=C)n1,0.241%
17,CCCCC(CC)(CO)CO,0.0296%
18,Cc1ccc(OC(=O)c2ccccc2O)cc1,-1.55%
19,Cc1nc(-c2ccc(Cl)cc2)oc1COC(C)(C)C(=O)O,-0.219% [at 35.3 µM]
20,O=C(CCCN1CCN(c2ccccn2)CC1)c1ccc(F)cc1,-0.556% [at 35.3 µM]
